High-throughput results from PubChem BioAssay.
Compounds with a hit are over-represented: about 6.3% of the library has one in this group of screens.
MK inhibit – inhibitors of Streptococcus pneumoniae mevalonate kinase | purified MK, PK/LDH-coupled NADH absorbance 340 nm | inhibition, % at 10 µM | actives 0.48% (n = 65,000) | AID 555;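 active means ranked among the strongest by inhibition in the single 10 µM screen, a fixed top-ranked set picked for dose follow-up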
A340 absorber – compounds absorbing at 340 nm. compound absorbance at 340 nm, fold over control. fold change at 10 µM. 65,000 tested, under 10 active. AID 708;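 active means at 10 µM dose, initial 340 nm absorbance at least 2 fold that of control wells; inactive means change under 2 fold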;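 further: initial absorbance extrapolated from kinetic A340 decline of NADH oxidation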
DPM-DC inhibit – S. pneumoniae DPM-DC inhibition; purified DPM-DC, PK/LDH coupled NADH fluorescence; calls only at 10 µM; actives 0.49% (n = 65,000); AID 556;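 active means the 320 compounds with the highest percent inhibition in the single-dose primary screen, excluding strongly autofluorescent ones, cut at about 32% in these data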;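 further: kinetic rate of NADH fluorescence loss reporting ADP formed by the decarboxylase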
PMK inhibit – inhibitors of Streptococcus pneumoniae phosphomevalonate kinase; inhibition, % at 10 µM; actives 0.49% (n = 65,000); purified PMK, PK/LDH-coupled NADH absorbance 340 nm;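 active means top-ranked compounds by inhibition in the single 10 µM screen, taking a fixed number of the strongest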;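 further: 0% = full reaction with DMSO carrier and 100% = background rate without enzyme reaction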
Fluor 339 460 – intrinsic fluorescence of library compounds, ex339/em460 – biochemical, MLSMR library, data from DPM-DC assay, artefact control, profiling panel | compound autofluorescence, ex339/em460 nm, NADH buffer; active compounds read high; 1 = no-compound wells, NADH background | fluorescence fold increase at 10 µM | actives 5.5% (n = 65,000);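 active means at 10 µM, mean starting fluorescence two-fold or more over control wells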;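 further: signal is the first read of a kinetic run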
NADH coupling – inhibitors of enzymes used to reach an NAD/NADH endpoint. IC50, µM (highest dose often 10 µM), for the others: at the highest dose inhibition. coupled PK/LDH NADH assays, four targets. actives 0.02% (n = 65,000). AID 774;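 active means single-dose screening hits from any of four coupled enzyme assays that gave an IC50 when retested across doses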;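 further: the DPM-DC format reads NADH fluorescence rather than 340 nm absorbance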
Starred values were filed as active, the others as inactive.

Results for CCOc1ccc(C(=O)NCCC(=O)NCCCC(=O)O)cc1 ?
MK inhibit: 8.0; A340 absorber: 1.02; DPM-DC inhibit: inactive; PMK inhibit: 0.0; Fluor 339 460: 1.04; NADH coupling: 3.0%

How did CS(=O)(=O)N(CC(=O)NCCC1=CCCCC1)C1CCCCC1 do in these assays?
MK inhibit: 6.0; A340 absorber: 1; DPM-DC inhibit: inactive; PMK inhibit: 13.0; Fluor 339 460: 1.03; NADH coupling: 6.0%

Results for CCN1CCn2c3c(c4cc(Cl)ccc42)CCCC31 (configuration not stated) ?
MK inhibit: 9.0; A340 absorber: 1.03; DPM-DC inhibit: inactive; PMK inhibit: 11.0; Fluor 339 460: 1.2; NADH coupling: 7.0%

Results for COC(=O)CCn1nnc(-c2ccc(C(C)C)cc2)n1 ?
MK inhibit: 1.0; A340 absorber: 1; DPM-DC inhibit: inactive; PMK inhibit: 8.0; Fluor 339 460: 2.95*; NADH coupling: 7.0%

What do the screens show for `Cn1cc(CC(=O)NCCCN2CCCC2=O)c2ccccc21`?
MK inhibit: 13.0; A340 absorber: 1.07; DPM-DC inhibit: inactive; PMK inhibit: 15.0; Fluor 339 460: 1.02; NADH coupling: 9.0%

How did Cc1cc(NC(=O)CC23CC4CC(C2)CC(CC(=O)Nc2cc(C)on2)(C4)C3)no1 do in these assays?
MK inhibit: 8.0; A340 absorber: 1.03; DPM-DC inhibit: inactive; PMK inhibit: 7.0; Fluor 339 460: 1.06; NADH coupling: 7.0%

What do the screens show for `Cc1ccc(C)c(S(=O)(=O)c2c(N)n(/N=C/c3ccco3)c3nc4ccccc4nc23)c1`?
MK inhibit: 0.0; A340 absorber: 1.06; DPM-DC inhibit: inactive; PMK inhibit: 0.0; Fluor 339 460: 2.14*; NADH coupling: 1.0%

What do the screens show for `COc1ccc(-c2cc(C(=O)N3CCOCC3)c3cc(C)ccc3n2)cc1`?
MK inhibit: 2.0; A340 absorber: 1.11; PMK inhibit: 0.0; Fluor 339 460: 3.7*; NADH coupling: 1.0%

What do the screens show for `CC1(C)Cc2c(C#N)c(NCc3ccco3)nc(-c3ccco3)c2CO1`?
MK inhibit: 2.0; A340 absorber: 1; PMK inhibit: 2.0; Fluor 339 460: 2.25*; NADH coupling: 2.0%

What do the screens show for `O=c1c2c3nc4ccccc4nc3n(CC3CCCO3)c2ncn1CCc1ccccc1` (configuration not stated)?
MK inhibit: 9.0; A340 absorber: 1; PMK inhibit: 11.0; Fluor 339 460: 2.91*; NADH coupling: 6.0%

What do the screens show for `CCNc1nc(NC(C)C)nc(N(C#N)CCOc2ccc(Cl)cc2Cl)n1`?
MK inhibit: 0.0; A340 absorber: 0.99; DPM-DC inhibit: inactive; PMK inhibit: 10.0; Fluor 339 460: 1.04; NADH coupling: 3.0%

What do the screens show for `Cn1c(C(=O)N2COCC2(C)C)cc2c(=O)n3ccccc3nc21`?
MK inhibit: 8.0; A340 absorber: 1.12; PMK inhibit: 10.0; Fluor 339 460: 5.01*; NADH coupling: 9.0%

How did COc1ccc(N=c2oc3c(OC)cccc3cc2C(=O)NCc2ccco2)c(OC)c1 do in these assays?
MK inhibit: 8.0; A340 absorber: 1.08; DPM-DC inhibit: inactive; PMK inhibit: 3.0; Fluor 339 460: 1.14; NADH coupling: 4.0%

Results for O=C1C(Cl)=C(NCC2CCCO2)C(=O)N1Cc1ccccc1 (configuration not stated) ?
MK inhibit: 7.0; A340 absorber: 1.01; DPM-DC inhibit: active; PMK inhibit: 13.0; Fluor 339 460: 0.57; NADH coupling: 22.0%

How did COC(=O)C1=CNC=C(C(=O)OC)C1c1cccc(OC)c1 do in these assays?
MK inhibit: 6.0; A340 absorber: 1.1; PMK inhibit: 10.0; Fluor 339 460: 3.89*; NADH coupling: 8.0%

Results for CCN(CC)c1ccc(NC(=O)CSc2nnc(N)s2)cc1C ?
MK inhibit: 5.0; A340 absorber: 1.02; DPM-DC inhibit: inactive; PMK inhibit: 8.0; Fluor 339 460: 1.06; NADH coupling: 4.0%

What do the screens show for `O=C(O)C1C2C=CC(C2)C1C(=O)NCCCn1ccnc1` (configuration not stated)?
MK inhibit: 12.0; A340 absorber: 1; DPM-DC inhibit: inactive; PMK inhibit: 0.0; Fluor 339 460: 1.14; NADH coupling: 4.0%
